This note sets out measurements from the supplement of paper PMC13380429.

Structures are written as SMILES.

The first assay deals with Vero E6 infected with SARS-CoV-2. The assay can be described thus: morphology score (similarity to uninfected cells); higher = more like uninfected cells. The following applies: 24 h.
`CC(=O)OCC(=O)[C@@]12OC(C)(C)O[C@@H]1C[C@H]1[C@@H]3C[C@H](F)C4=CC(=O)C=C[C@]4(C)[C@@]3(F)[C@@H](O)C[C@@]12C` [fluocinonide] (10 µM) registered a morphology score of 0.184.

In turn, `Oc1ccc(/C=C/c2cc(O)cc(O)c2)cc1` [resveratrol] (10 µM) gave a morphology score of 0.0102.

The compound `O=C1c2cccc(O)c2C(=O)c2c(O)cccc21` [dantron] (10 µM) gave a morphology score of -0.0545.

The compound `COc1cc(C(=O)NC2CCCNC2)cc(OC)c1OC` (stereo not given) [troxipide] (10 µM) returned a morphology score of -0.014.

In the case of `CC(C)(NS(=O)(=O)c1ccc(Oc2ccc(F)cc2)cc1)C(=O)NO` (10 µM), the morphology score worked out at 0.193.

Regarding `Cn1cc(C2=C(c3ccc(Cl)cc3Cl)C(=O)NC2=O)c2ccccc21` (10 µM), the morphology score is 0.00458.

For the compound `FC(F)(F)c1ccc(CNc2ccc(Cc3c[nH]c4ncccc34)cn2)cc1` (10 µM), the morphology score was 0.0358.

`O=C(NCC(=O)N1CC[C@H](N[C@H]2CC[C@@](O)(c3ccc(-c4ncccn4)cn3)CC2)C1)c1cccc(C(F)(F)F)c1` (10 µM): the morphology score came out at 0.0269.

Turning to `CCn1c(=O)[nH]c2ccccc21` (10 µM), the morphology score turned out to be 0.182.

On to `CCCC(=O)O` [sodium-butyrate] (10 µM), for which the morphology score was 0.0558.

For the next assay the test system is unchanged. In words: SARS-CoV-2 infection rate relative to infected DMSO; higher = more infection, active = 60 or less. The following applies: 24 h.
For the compound `COC(=O)/C=C/C(=O)N[C@@H]1CC[C@@]2(O)[C@H]3Cc4ccc(O)c5c4[C@@]2(CCN3CC2CC2)[C@H]1O5` [beta-funaltrexamine] (10 µM), the SARS-CoV-2 infection rate is 99% (inactive).

`COc1ncc(-c2ccc3c(Nc4cc(Oc5cc(F)cc(F)c5)cc(C(=O)O)c4)c(S(=O)(=O)NC4CC4)cnc3c2)c(OC)n1` (10 µM): the SARS-CoV-2 infection rate was 109% (inactive).

With `Cc1ccccc1-n1c(CF)nc2ccc(N)cc2c1=O` [afloqualone] (10 µM), the SARS-CoV-2 infection rate was 96% (inactive).

In the case of `CN(C)C/C=C(/c1ccc(Br)cc1)c1cccnc1` [zimelidine] (10 µM), the SARS-CoV-2 infection rate is 97% (inactive).

On to `COc1c(C)cnc(Cn2cc(C#CCC(C)(C)O)c3c(Cl)nc(N)nc32)c1C` (10 µM), for which the SARS-CoV-2 infection rate is 110% (inactive).

Consider `Cc1cc(-c2ccccc2)nnc1NCCN1CCOCC1` [minaprine] (10 µM), for which the SARS-CoV-2 infection rate was 103% (inactive).

Consider `CN1C(=O)CC(c2ccccc2)C1=O` (stereo not given) [phensuximide] (10 µM), for which the SARS-CoV-2 infection rate is 112% (inactive).

On to `CC[C@]1(O)C[C@@H]2CN(CCc3c([nH]c4ccccc34)[C@@](C(=O)OC)(c3cc4c(cc3OC)N(C)[C@H]3[C@@](O)(C(N)=O)[C@H](O)[C@]5(CC)C=CCN6CC[C@]43[C@@H]65)C2)C1` [vindesine] (10 µM), for which the SARS-CoV-2 infection rate is 103% (inactive).

With `COc1cccc(OCCCN)c1-c1cc(Nc2cnc(C#N)cn2)n[nH]1` (10 µM), the SARS-CoV-2 infection rate was 103% (inactive).

On to `COc1cccc(OC)c1C(=O)N[C@@H]1C(=O)N2[C@@H]1SC(C)(C)[C@@H]2C(=O)O` [methicillin] (10 µM), for which the SARS-CoV-2 infection rate is 112% (inactive).

As to `Cc1cc(NC(=O)Nc2ccc(N(C)C)cc2)c2cc(F)cc(F)c2n1` (10 µM), the SARS-CoV-2 infection rate was 99% (inactive).

Consider `CC(C)(C)c1[nH]cnc1/C=c1\[nH]c(=O)/c(=C/c2ccccc2)[nH]c1=O` [plinabulin] (0.833333 µM), for which the SARS-CoV-2 infection rate is 112% (inactive).

For the compound `Cc1cccc(NC(=O)c2ccc(C(F)(F)F)cc2C(=O)O)n1` (10 µM), the SARS-CoV-2 infection rate is 109% (inactive).

As to `FC(F)c1nc2ccccc2n1-c1nc(N2CCOCC2)nc(N2CCOCC2)n1` (10 µM), the SARS-CoV-2 infection rate was 108% (inactive).

For the compound `C=CC1=C(C)C2=CC3=NC(=C(CC(=O)O)C4=NC(=C(C)C4=C(O)O)C=c4[nH]c(c(C)c4CC)=CC1=N2)C(CCC(=O)O)C3C` (stereo not given) [chlorophyllin] (10 µM), the SARS-CoV-2 infection rate is 94% (inactive).

`CCOC(=O)C1=C(C)NC(C)=C(C(=O)OCC)C1c1ccccc1/C=C/C(=O)OC(C)(C)C` [lacidipine] (10 µM): the SARS-CoV-2 infection rate is 106% (inactive).

`Nc1nc2c(ncn2COC(CO)CO)c(=O)[nH]1` [ganciclovir] (10 µM): the SARS-CoV-2 infection rate was 97% (inactive).

With `CC(C)NC[C@@H](O)COc1ccc(CC(N)=O)cc1` (racemic) [atenolol-(+/-)] (10 µM), the SARS-CoV-2 infection rate is 108% (inactive).

Consider `CN1CCC[C@@H]1CCO[C@](C)(c1ccccc1)c1ccc(Cl)cc1` [clemastine] (10 µM), for which the SARS-CoV-2 infection rate is 26.5% (active).

For `O=C(OCC(COC(=O)c1cccnc1)(COC(=O)c1cccnc1)COC(=O)c1cccnc1)c1cccnc1` [niceritrol] (0.833333 µM), the SARS-CoV-2 infection rate is 96.5% (inactive).

Turning to `NC1CCN(c2nc3c(cc2F)c(=O)c(C(=O)O)cn3-c2ccc(F)cc2F)C1` (stereo not given) [tosufloxacin] (10 µM), the SARS-CoV-2 infection rate was 112% (inactive).

In the case of `C[C@@H](O)[C@H](N)C(=O)N1CCC[C@H]1C(=O)N1CCC[C@H]1C(=O)N[C@H](C(N)=O)[C@@H](C)O` [rapastinel] (10 µM), the SARS-CoV-2 infection rate is 94% (inactive).

Take `O=C(O)c1ccc(N2C(=O)/C(=C/c3ccc(-c4ccc([N+](=O)[O-])cc4)o3)C=C2c2ccccc2)cc1` (10 µM): the SARS-CoV-2 infection rate is 93% (inactive).

As for `N#Cc1cccc(-c2c[nH]c3ncnc(N4CCOCC4)c23)c1` (10 µM), the SARS-CoV-2 infection rate was 108% (inactive).

As to `C=C(C)[C@@H]1CC[C@]2(C(=O)O)CC[C@]3(C)[C@H](CC[C@@H]4[C@@]5(C)CC[C@H](OC(=O)CC(C)(C)C(=O)O)C(C)(C)[C@@H]5CC[C@]43C)[C@@H]12` [bevirimat-dimeglumine] (10 µM), the SARS-CoV-2 infection rate is 113% (inactive).

In the case of `Cc1cn([C@H]2C[C@H](N=[N+]=[N-])[C@@H](CO)O2)c(=O)[nH]c1=O` [zidovudine] (10 µM), the SARS-CoV-2 infection rate is 108% (inactive).

Consider `CC[N+](CC)(CC)CCOc1ccc(/C=C/c2ccccc2)cc1` (10 µM), for which the SARS-CoV-2 infection rate is 105% (inactive).

In the case of `O=C1OC2(c3ccc(O)cc3Oc3cc(O)ccc32)c2ccccc21` [fluorescein] (10 µM), the SARS-CoV-2 infection rate was 110% (inactive).

For `C[C@]12CCC(=O)C=C1CC[C@@H]1[C@@H]2[C@@H](O)C[C@@]2(C)[C@H]1CC[C@]2(O)C(=O)COP(=O)(O)O` [hydrocortisone-phosphate] (10 µM), the SARS-CoV-2 infection rate is 98.5% (inactive).

For `CCCCS(=O)(=O)N[C@@H](Cc1ccc(OCCCCC2CCNCC2)cc1)C(=O)O` [tirofiban] (10 µM), the SARS-CoV-2 infection rate is 110% (inactive).

In the case of `CC(=O)OCC(=O)[C@@]12OC(C)(C)O[C@@H]1C[C@H]1[C@@H]3C[C@H](F)C4=CC(=O)C=C[C@]4(C)[C@@]3(F)[C@@H](O)C[C@@]12C` [fluocinonide] (10 µM), the SARS-CoV-2 infection rate was 104% (inactive).

`Oc1ccc(/C=C/c2cc(O)cc(O)c2)cc1` [resveratrol] (10 µM): the SARS-CoV-2 infection rate is 104% (inactive).

In the case of `O=C1c2cccc(O)c2C(=O)c2c(O)cccc21` [dantron] (10 µM), the SARS-CoV-2 infection rate was 103% (inactive).

For the compound `COc1cc(C(=O)NC2CCCNC2)cc(OC)c1OC` (stereo not given) [troxipide] (10 µM), the SARS-CoV-2 infection rate was 120% (inactive).

As for `CC(C)(NS(=O)(=O)c1ccc(Oc2ccc(F)cc2)cc1)C(=O)NO` (10 µM), the SARS-CoV-2 infection rate is 99% (inactive).

Turning to `Cn1cc(C2=C(c3ccc(Cl)cc3Cl)C(=O)NC2=O)c2ccccc21` (10 µM), the SARS-CoV-2 infection rate was 102% (inactive).

Turning to `FC(F)(F)c1ccc(CNc2ccc(Cc3c[nH]c4ncccc34)cn2)cc1` (10 µM), the SARS-CoV-2 infection rate was 110% (inactive).

With `O=C(NCC(=O)N1CC[C@H](N[C@H]2CC[C@@](O)(c3ccc(-c4ncccn4)cn3)CC2)C1)c1cccc(C(F)(F)F)c1` (10 µM), the SARS-CoV-2 infection rate is 106% (inactive).

Turning to `CCn1c(=O)[nH]c2ccccc21` (10 µM), the SARS-CoV-2 infection rate was 92.5% (inactive).

Take `CCCC(=O)O` [sodium-butyrate] (10 µM): the SARS-CoV-2 infection rate was 110% (inactive).
